Compound activity deposited in PubChem by National Center for Advancing Translational Sciences (NCATS).
Hits are enriched below; roughly 21% of the tested compounds scored in any of these assays.
DT40 TDP1 CPT: growth inhibition of DT40 Tdp1-/-;hTDP1 cells with camptothecin (screen for TDP1 inhibitors); chicken DT40 Tdp1-/-;hTDP1 cells + 20 nM CPT, ATP luminescence, 48 h; Potency, µM (series often up to 46.2 µM), most hits filed as inhibitors; actives 12% (n = 420,000); AID 686979; further: nearly all actives have a fitted effect of over 55% in size
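Chicken DT40 Tdp1-/- cells complemented with human TDP1, 400 cells/well, exposed to compounds plus 20 nM camptothecin for at least 48 h at 37 C; viability read as ATP content by CellTiter-Glo luminescence.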
IL1B secr inh: inflammasome signaling inhibition, IL-1 beta readout | actives 4.7% (n = 360,000) | activity change, % at 57.5 µM | THP-1 LPS/ATP IL-1B secretion, AlphaLISA, 16 h; hits give low values | AID 743279; in the data active means activity change below about -50%; inconclusive means mostly about -30% to -49%
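Secreted IL-1B measured by AlphaLISA bead assay after 16 h compound exposure of THP-1 cells; compounds (final up to 57.5 uM) added 1 h before LPS (250 ng/mL) and ATP (1.25 mM) stimulation; lower signal means less secretion.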
ELG1 DNA repair: ELG1-dependent DNA repair inhibition | HEK293T ELG1-luciferase reporter, luminescence, 16 h; DNA damage induced by 5-fluorouridine | Potency, µM (top dose mostly 46.1 µM), actives largely listed as inhibitors | actives 2.3% (n = 330,000) | AID 504467; further: nearly all actives have a fitted effect of over 55% in size
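5-Fluorouridine DNA damage + compound/DMSO, 2,000 cells/well, 16 h, 37 °C/5% CO2. ONE-Glo, 30 min RT, luminescence. Readout = decrease in reporter signal.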
RORgamma inh: inhibitors of mouse ROR gamma transcriptional activity | P51450 | Drosophila S2 Gal4-RORgamma UAS-luciferase reporter, 20 h | Potency, µM (titrated, usually from 53.6 µM), actives largely listed as inhibitors | actives 5.4% (n = 310,000); further: nearly all actives have a fitted effect of over 60% in size
Target sequence (P51450 whole entry, looked up, the tested form may be a part): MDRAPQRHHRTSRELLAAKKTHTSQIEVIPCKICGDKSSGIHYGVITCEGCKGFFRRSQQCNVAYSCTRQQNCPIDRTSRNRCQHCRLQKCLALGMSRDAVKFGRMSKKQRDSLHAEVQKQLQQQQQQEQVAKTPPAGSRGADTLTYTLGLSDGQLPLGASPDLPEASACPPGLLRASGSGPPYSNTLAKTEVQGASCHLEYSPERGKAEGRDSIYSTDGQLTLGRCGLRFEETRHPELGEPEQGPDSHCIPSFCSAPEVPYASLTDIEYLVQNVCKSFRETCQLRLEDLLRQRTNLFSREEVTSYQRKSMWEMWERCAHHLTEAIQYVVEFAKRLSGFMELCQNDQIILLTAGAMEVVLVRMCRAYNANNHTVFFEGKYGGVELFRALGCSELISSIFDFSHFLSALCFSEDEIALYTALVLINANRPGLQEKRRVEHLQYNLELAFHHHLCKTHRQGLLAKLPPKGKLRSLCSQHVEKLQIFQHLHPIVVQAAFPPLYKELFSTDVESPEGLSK
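Compounds are pin-transferred onto Drosophila Schneider cells expressing a copper-inducible Gal4–ROR gamma transactivation domain fusion. After 1 hr, copper sulfate is added to 700 uM final; luciferase is read 20 hr later.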
DT40 TDP1 no CPT: qHTS for Inhibitors of human tyrosyl-DNA phosphodiesterase 1 (TDP1): qHTS in cells in absence of CPT; DT40 Tdp1-/- hTDP1 cells, no CPT, ATP luminescence, 48 h; Potency, µM (highest dose often 46.2 µM), actives largely listed as inhibitors; actives 15% (n = 420,000); AID 686978, 2013; further: nearly all actives have a fitted effect of over 55% in size
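No-CPT arm: Tdp1-/-;hTDP1 DT40 cells (400/well) plus compounds, incubated ≥48 hr at 37 °C. Readout CellTiter-Glo luminescence.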
Gal4-VP16 FLuc: inhibits Gal4-VP16 luciferase reporter, ROR gamma counter-screen. actives 3.5% (n = 310,000). AID 2546. Potency, µM (titrated, usually from 53.6 µM), actives largely listed as inhibitors. Drosophila S2 Gal4-VP16 UAS-luciferase, luminescence, 20 h;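 further: Gal4-VP16 expression switched on by copper sulfate through the metallothionein promoter; nearly all actives have a fitted effect of over 50% in size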
Hits are given with their value; i = inactive; ? = inconclusive; nt = no result shown; [ ] = dose if it differs, or a comment. Unless noted, the call rests on the fitted dose curve; in most records, active means well fitted curve in the direction sought with a large enough effect; inconclusive means small, poorly fitted or top-dose-only effect, or another doubt; inactive means no such curve, though single readings can be large; an effect the other way counts as inactive or inconclusive.

SMILES | DT40 TDP1 CPT | IL1B secr inh | ELG1 DNA repair | RORgamma inh | DT40 TDP1 no CPT | Gal4-VP16 FLuc
COc1ccccc1NC(=O)CN1C(=O)C(c2ccc(F)cc2)=NC1(C)C | i | nt | nt | nt | i | nt
CCC(NC(=S)NCc1ccc(F)cc1)c1ccc(C(C)C)cc1 (stereo unspecified) | ? | i | ? | 2.82µM | ? | 3.98µM
COc1cccc(-c2nn(-c3ccc(F)cc3)cc2C(=O)NCC2CCCO2)c1 (stereo unspecified) | 23µM | i | ? | nt | 23µM | nt
CCC1CN(CC(=O)NC(c2ccccn2)C(F)(F)F)Cc2cc(OC)ccc2O1 (stereo unspecified) | i[9.04 µM] | nt | nt | nt | i | nt
COc1cc2c(cc1OC)C(COc1ccccc1OC)N(C(=O)C(C)C)CC2 (stereo unspecified) | i | i | ? | i | i | i
CCn1c2ccccc2c2cc(/C=C3\C=Cc4ccccc43)ccc21 | i | nt | nt | nt | ? | nt
O=C(NCCSc1c[nH]c2ccccc12)c1ccccc1Cl | i | nt | nt | nt | ? | nt
C=CCn1c(SCC(=O)NC2CC2)nnc1-c1cccs1 | i | i | i | i | i | i
Cc1ccc(Sc2ccc(C(=O)NC(C)C)cc2[N+](=O)[O-])cc1 | i | i | i | i | ? | i
Cn1c(SCc2ccccc2Cl)nc2ccccc21 | ? | i | ? | ? | ? | i
FC(F)(F)c1cc(-c2ccco2)nc2ncnn12 | i | i | i | i | i | i
c1ccc(CN2CCN(C3CCCSc4ccccc43)CC2)cc1 (stereo unspecified) | ? | i | nt | nt | 23µM | nt
COc1ccc(/C=C/C(=O)c2ccccn2)cc1 | 21µM | ? | ? | 11µM | ? | 11µM
COc1ccc(C)cc1NC(=O)CSc1nc2ccccc2nc1N1CC(C)OC(C)C1 (stereo unspecified) | 23µM | i | ? | i | 26µM | i
COc1ccc(NC(=O)CCCSc2nc(-c3ccco3)cc(C(F)(F)F)n2)cc1 | i | nt | nt | nt | ? | nt
O=C(COc1ccccc1[N+](=O)[O-])N1CCC(c2nc3ccccc3o2)CC1 | ? | nt | nt | nt | 18.4µM | nt
Cc1ccc(NC(=O)c2ccc3c(c2)N(CC(=O)N2CCCCC2)C(=O)C(C)(C)O3)cc1 | i | i | 13µM | i | ? | i
COc1ccc(/C=N/NC(=O)c2csc(-n3nc(C)cc3C(F)(F)F)n2)cc1 | ? | i | i | i | 21µM | i
CCCCNC(=S)N(C)/N=C/c1c(F)c(F)c(F)c(F)c1F | i | -104.3 | i | i | ? | i
COc1ccc(C2CC(c3ccc4ccccc4c3)=NN2C(=O)CN2CCC(C(N)=O)CC2)cc1 (stereo unspecified) | ? | -82 | i | i | ? | i
COc1ccc(/C=N/n2c(-c3cc(C)[nH]n3)n[nH]c2=S)cc1 | i | i | i | i | i | i
Nc1nc(N)nc(C2C=CCCC2)n1 (stereo unspecified) | i | i | nt | nt | i | nt
CNC(=O)/C(C#N)=C/c1c(N2CCN(c3ccccc3)CC2)nc2c(C)cccn2c1=O | ? | i | ? | i | 14.6µM | i
COc1ccccc1OCC(O)Cn1c(=N)n(CCN2CCCCC2)c2ccccc21 (stereo unspecified) | ? | -53 | i | i | 16µM | i
O=c1[nH]oc2cc(Cl)ccc12 | i | i | i | i | i | i
CCCNC(=O)c1cc(C2CCCN(S(=O)(=O)c3cccc4cccnc34)C2)on1 (stereo unspecified) | 16µM | i | nt | nt | ? | nt
CCN(C(=O)COC(=O)CNC(=O)C1CCCCC1)c1ccccc1 | i | i | i | nt | i | nt
O=[N+]([O-])c1ccc(Sc2cccc[n+]2[O-])c2nonc12 | 0.0058µM | -98 | ? | 1µM | 0.021µM | 1µM
